This note sets out measurements from ChEMBL document CHEMBL4513216, “Probing the Open Global Health Chemical Diversity Library for Multistage-Active Starting Points for Next-Generation Antimalarials” (ACS Infect Dis, 2020).

Each structure is given as a SMILES string. In all, about 69,000 compounds went through this assay and about 8,600 (12%) showed an effect of 50% or more. This excerpt belongs to a sample that is enriched for strong results.

The test system of this experiment is Plasmodium berghei. In words: Screen against P. berghei liver stage (PbLuc), transformed with Luciferase, at 10uM. The class given is functional, HepG2. The note with it: tested at 10 uM.
As to `CCOCCN1CCN(Cc2cccc(C(=O)N(C)C)c2)CC1CC` (configuration not stated), the INHIBITION came to 25.6%.

For the compound `c1ccc(-n2cc(CN3CCCC3Cn3cccn3)nn2)cc1` (configuration not stated), the INHIBITION is recorded as -18%.

Consider `CCN(CC)C(=O)COc1nc(C(C)C)no1`, for which the INHIBITION was 53.1%.

Regarding `CSC1=Nc2c(cnn2-c2ccc(C)cc2)C2=NCCCN12`, the INHIBITION turned out to be 69.8%.

For `COc1cccc(C(=O)NCc2ccccc2S(=O)(=O)N(C)CCO)c1`, the INHIBITION amounted to 78.1%.

As for `CC(C)Cc1noc(CN(C)c2ncccn2)n1`, the INHIBITION worked out at -33.3%.

For the compound `COc1ccc(S(=O)(=O)NCc2cccnc2N(C)C)cc1`, the INHIBITION is 21.5%.

With `Cc1nc2ccccc2n1Cc1cc(C(=O)N(C)C2CCOCC2)no1`, the INHIBITION is on record as 37.3%.

Consider `Cc1c(C(C)NC2CCN(C(C)C)CC2)cnn1-c1ccc(F)cc1F` (configuration not stated), for which the INHIBITION is given as 46.9%.

With `COC(=O)c1ccc2c(c1)CCCN2S(=O)(=O)c1cn(C)c(C)n1`, the INHIBITION is 2.25%.

Regarding `CC(CNC(=O)c1cnccn1)Oc1cccc(Br)c1` (configuration not stated), the INHIBITION is listed as 10%.

For `COc1ccnc(N2CCN(C(=O)Cc3ccn(C(C)C)n3)CC2)n1`, the INHIBITION amounted to -47.6%.

With `CCCC(=O)NCC1CCCN(Cc2cc(C)c(C)o2)C1` (configuration not stated), the INHIBITION came to 54.4%.

In the case of `CN(C)C(=O)N1CCC(c2nc3ccc(N4CCCC4)cn3n2)CC1`, the INHIBITION is given as 47.9%.

Turning to `Cc1nc(C)c(C(C)NCc2cnc(N3CCOCC3)nc2)s1` (configuration not stated), the INHIBITION is given as 43.5%.

Take `O=C(c1ccco1)N1C[C@@H]2OCCN(CCN3CCCC3)[C@@H]2C1`: the INHIBITION is given as 23.3%.

For `Cc1cc(CN2CC[C@H]3C(=O)N(c4ccccc4)CCO[C@H]3C2)no1`, the INHIBITION came to -33.5%.

For the compound `COc1cc(CNCC(O)c2ccc(F)cc2F)cc2c1OCO2` (configuration not stated), the INHIBITION was determined as 0.914%.

As to `CN(Cc1ccco1)Cc1ccccc1CNC(=O)c1ccncc1`, the INHIBITION was found to be -4.86%.

Consider `Cn1cnc2c1C(COCc1ccccc1)N(Cc1ccncc1)CC2` (configuration not stated), for which the INHIBITION came to 15.9%.

Regarding `CN1CCC(Nc2cc(Cl)ccc2OCC(F)(F)F)C1=O` (configuration not stated), the INHIBITION came out at 4.34%.

For the compound `CNC(=O)[C@H]1C[C@@H]2CN(Cc3cccnc3OC)C[C@@H]2N1C(C)C`, the INHIBITION is 33.4%.

Turning to `CCOC(=O)CNC(=O)c1cc2n(n1)CCCO2`, the INHIBITION is -0.996%.

As to `CC(NC(=O)CCc1cccs1)c1nnc2n1CCCCC2` (configuration not stated), the INHIBITION turned out to be -29.1%.

On to `Cc1ccc(O)c(CNc2cccc(OCCF)c2)n1`, for which the INHIBITION is recorded as 9.91%.

With `O=C(C1CC1)N1CCN(C(=O)C2CC(=O)N(c3ccccc3Br)C2)CC1` (configuration not stated), the INHIBITION is given as -56.4%.

On to `Cc1nc(NCc2ccco2)nc2c1COCC21CCNC1` (configuration not stated), for which the INHIBITION is on record as 55.5%.

Turning to `CCN(CC)S(=O)(=O)CC(=O)N1CCc2ccc(C)cc21`, the INHIBITION is reported as 57.5%.

Regarding `CC(C)N1CCC(Cc2cncc(-c3cccc(C(=O)O)c3)n2)C1` (configuration not stated), the INHIBITION is recorded as -62.3%.

With `CCN1CCN(C(=O)C(C)n2cc(Br)cn2)CC1` (configuration not stated), the INHIBITION is recorded as 21.7%.

For `O=C(Nc1cccnc1)C1CCCN(c2cc(-n3cccn3)ncn2)C1` (configuration not stated), the INHIBITION is given as 50.2%.

For the compound `CC(C)C(=O)N1CCN(Cc2ccccn2)CC2(CC(=O)N(C)C2)C1` (configuration not stated), the INHIBITION turned out to be 5.04%.

In the case of `Cc1cc(CCC2CN(CC3(O)CCCCC3)CCO2)ncn1` (configuration not stated), the INHIBITION is -3.02%.

Regarding `Cn1c(Cn2ncc(N3CCCC3)cc2=O)nc2ccccc21`, the INHIBITION came out at 37.6%.

For the compound `Cc1nc(CN2CCCC(NCc3cnn(C)c3)C2)no1` (configuration not stated), the INHIBITION was -10.6%.

`O=C1COC2(CCN(Cc3ccco3)CC2)CN1CCn1cccn1`: the INHIBITION turned out to be 4.02%.

With `CCc1nc(CN(C(C)=O)C2CCN(CC3CCOCC3)C2)no1` (configuration not stated), the INHIBITION was found to be 17.4%.

With `Cc1cc2nc(CN(C)c3ccc(Cl)cc3)cc(=O)n2o1`, the INHIBITION is listed as 56%.

For `COCCCNC(=O)CCn1ncc2c(Cl)cccc21`, the INHIBITION is listed as 20.9%.

As for `Cc1ccc(NC(=O)Nc2c[nH]c(=O)[nH]c2=O)c(Cl)c1`, the INHIBITION was found to be 3.77%.

Turning to `COCCN1C(=O)[C@@H]2CC[C@H]1CN(c1ncccn1)C2`, the INHIBITION is recorded as -33.4%.

Regarding `Cc1nn(C)c(C)c1C(=O)N1CCN(C(=O)CCC2CCCCC2)CC1`, the INHIBITION was 28.7%.

As to `Cn1ccnc1C1(O)CCN(C(=O)CCc2ccccc2)CC1`, the INHIBITION was 27.465%.

For `COc1ccc(CN2CCCC2)cc1Oc1cccc(C#N)n1`, the INHIBITION was determined as 57.5%.

`CCNc1ccnc(CN2CCCC2C(=O)Nc2nccs2)c1` (configuration not stated): the INHIBITION is reported as 85.1%.

For `O=C(N1CCOCC1)N1CCN(CC(O)c2ccc(F)cc2)CC1` (configuration not stated), the INHIBITION was -11.4%.

On to `O=C(c1ccncc1F)N1Cc2nc(COCC3CC3)oc2C1`, for which the INHIBITION is listed as 55.7%.

`Cc1cccc(OCCCN2CCC(N(C)Cc3noc(C)n3)C2)c1` (configuration not stated): the INHIBITION came out at 1.75%.

As to `O=C(NCCCN1CCOCC1)c1cc(-c2ccco2)[nH]n1`, the INHIBITION was -26.5%.

Regarding `COc1ccccc1-c1ccnc2nc(N3CCCCC3)[nH]c(=O)c12`, the INHIBITION was 23.4%.

Regarding `CCN(CC)S(=O)(=O)N1CCCC(c2nccn2Cc2ccncc2)C1` (configuration not stated), the INHIBITION turned out to be 70.1%.

Turning to `COC(=O)NCC(=O)N1CCc2cc(Cl)cc(Cl)c2C1`, the INHIBITION was determined as -10.9%.

Regarding `CN1C[C@@H]2CN(Cc3ccsc3)CCC[C@]2(C(=O)O)C1`, the INHIBITION came to -64.1%.

As to `CSCC(=O)NC(Cc1ccc(C)cc1)c1ccccn1` (configuration not stated), the INHIBITION came out at 21.3%.

As to `CC(CN1CCCC1=O)NC(=O)c1cc(=O)[nH]c2ccc(Cl)cc12` (configuration not stated), the INHIBITION was found to be 35.4%.

On to `CN1C[C@@H](N)C[C@H]1C(=O)N1CCC(Cc2ccc(F)cc2)CC1`, for which the INHIBITION is reported as 58.1%.

In the case of `Cc1nn(C)cc1CN1CCCC(n2c(=O)oc3ccccc32)C1` (configuration not stated), the INHIBITION was determined as 43.35%.

Turning to `CS(=O)(=O)N1CCOC2(CCN(c3nccs3)CC2)c2ccccc21`, the INHIBITION was 5.36%.

For `NC(=O)NC(CC(=O)N1CCc2sccc2C1)c1ccccc1F` (configuration not stated), the INHIBITION came out at 3.3%.

As for `COC(=O)c1ccc(S(=O)(=O)NCc2cccnc2N(C)C)cc1`, the INHIBITION was 52.7%.

As to `CC(Cn1cccn1)NC(=O)CCc1nc(C(C)(C)C)no1` (configuration not stated), the INHIBITION is listed as 10.6%.

As for `COCC(C)NC(=O)N1CCN(S(C)(=O)=O)CC1` (configuration not stated), the INHIBITION worked out at 5.91%.

Consider `COc1ccccc1CNC(=O)CNCCn1cc(C)cn1`, for which the INHIBITION came to 7.27%.

Turning to `CCCn1cc(C(=O)N2CCCC2(C)c2nc(C)cc(C)n2)cn1` (configuration not stated), the INHIBITION came out at -3.02%.

With `CC(=O)NCC1CCCN(Cc2nc(Cc3ccccc3F)no2)C1` (configuration not stated), the INHIBITION is given as 20.4%.

In the case of `O=C(CC1CC1)N1C[C@H]2CCN[C@H]2C1`, the INHIBITION stood at 24.6%.

For the compound `O=C(O)C1(n2ccc(-c3ccco3)n2)CCN(Cc2ccsc2)CC1`, the INHIBITION is on record as -14.3%.

As for `CC(NC(=O)N1CCC2(C1)OCCO2)c1cccc(Cl)c1` (configuration not stated), the INHIBITION was 5.58%.

For `Cc1noc(NC(=O)c2ccc(Br)cc2)n1`, the INHIBITION is 91.5%.

On to `CN1CCCN(C(=O)NCCOc2ccc3c(c2)OCO3)CC1`, for which the INHIBITION is 33.3%.

Take `CN(C)c1cc(CNC(=O)c2ccc(O)nc2)ccn1`: the INHIBITION is 9.64%.

On to `CCOc1cc(C)nc(N2CCN(C(=O)C(C)NC(C)=O)CC2)n1` (configuration not stated), for which the INHIBITION turned out to be 60.5%.
